Results on 40 compounds are retold here after PubChem BioAssay (NCI).

About 83,000 compounds went through this panel and 20% of them were active in at least one assay; those are over-represented in the sample as a whole.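 Method: cells in 96-well plates; compound added at one concentration; 48 h incubation; percent growth measured; values under 10 scored active.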 Values without a mark were called inactive. Activity calls are given as the source filed them.

The subject of this test is A498 renal. As to the kind of experiment: NCI-60 one-dose screen, 48 h (100 = growth as untreated, 0 = no growth, -100 = all killed). The note with it: 10 µM unless noted. On the procedure:
Growth inhibition of the A498 human tumor cell line is measured as a screen for anti-cancer activity. Cells are grown in 96 well plates and exposed to the test compound for 48 hours. Compounds are tested at a single concentration, which is 10^-5 M for most compounds. The reported endpoint is percent growth (GI% or GIPRCNT), where numbers from 0 - 100% represent growth inhibition, and numbers from -100% - 0 represent cell death. For example, a value of 40 represents 60% growth inhibition. A value of 0 means no net growth occurred over the course of the experiment. A value of -40 indicates 40% of cells at the beginning of the experiment died by the end of the experiment. A value of -100 means all cells are dead at the end of the experiment.
NCI-60 Human Tumor Cell Lines Screen was performed using the standard one-dose NCI protocol, which is described in more detail at https://dtp.cancer.gov/discovery_development/nci-60/default.htm.
Compounds with GIPRCNT values below 10 were considered active. Activity score was based on GIPRCNT using the following formula: […]
Score is 0 for GIPRCNT values of 100 or above, 50 for GIPRCNT values of 0, and 100 for GIPRCNT values of -100.
For the compound `C#CCOc1ccc(-c2csc(NC(=O)C=C)n2)cc1NS(=O)(=O)c1cccc2c(N(C)C)cccc12`, the growth is 79.8%.

Take `CN1CCC[C@]2(C)[C@H]3CC[C@@H]4[C@@H]5[C@H]6OC[C@@]5(CCC6(C)C)CC[C@@]4(C)[C@]3(C)CC[C@H]2C1(C)C`: the growth was 90.1%.

In the case of `COc1cc2oc(-c3cccc(NC(=O)[C@@H](N)C(C)C)c3)cc(=O)c2c(OC)c1OC`, the growth is 95.7%.

With `O=C(/C=C/c1cccc(C(F)(F)F)c1)Nc1cccc(C(F)(F)F)c1`, the growth was 54.3%.

Regarding `CCN1CCN(c2ccc(NC(=O)Nc3ccc4c(ccn4-c4ccnc(C(=O)NC)c4)c3)cc2C(F)(F)F)CC1`, the growth was 81.1%.

Consider `Cc1cc(Br)ccc1-n1cc(C#N)c(N)c1C(=O)c1ccc(Br)cc1`, for which the growth was 114%.

With `COc1ccc2sc(NC(=O)CCCCCCNC(=O)C(O)(O)C(F)(F)F)nc2c1`, the growth is -35.2% (active).

Consider `CCCCN1C(=O)/C(=c2\sc3n(c2=O)C2C(NN=3)N(CC)C(=O)N2CC)c2cccc(C)c21` (stereo not given), for which the growth is 5.04% (active).

`COc1ccc(C2c3[nH]c4ccc(Cl)cc4c3CCN2c2oc(CO)nc2C#N)cc1` (stereo not given): the growth is 68.7%.

As to `COc1ccc(/C=N/NC(=O)CSc2nc(-c3cnccn3)cc(-c3cccs3)c2C#N)cc1OC`, the growth was 38.2%.

For `CN1CCN(c2ccc(Nc3nc(NCCNC(=O)c4ccc(F)cc4)c4sccc4n3)cc2)CC1`, the growth was 125%.

For `CS(=O)(=O)c1nccc(-c2c(-c3cccc(OCc4ccc(Cl)c(C(F)(F)F)c4)c3)nc3sccn23)n1`, the growth was 98.3%.

`CSc1ccc(/C(=N/N=C(N)N)c2ccc(F)cc2)cc1`: the growth is 5.39% (active).

For `Cc1ccccc1N1CCN(C2=C(Cl)C(=O)c3ncccc3C2=O)CC1`, the growth is 111%.

As for `Cc1[nH]c(C(=O)Nc2ccc(C(=O)NCC3CCNCC3)cc2OC(C)C)c(Cl)c1Cl`, the growth was 79.4%.

On to `N/C(=N\C(N)=N\c1nc2ccccc2s1)c1ccc(Cl)cc1`, for which the growth is 74.7%.

With `CC(C)[C@H]1c2[nH]c3ccccc3c2C[C@H]2C(=O)N(CCCCCCC(=O)NO)CC(=O)N12`, the growth was 90%.

Regarding `CCc1cc(OC(=O)N2CCC(N3CCCCC3)CC2)ccc1Nc1cc(-c2ccc(-n3cccn3)cc2)[nH]n1`, the growth was 71.3%.

Consider `CC1=C(C)C(=O)C(Nc2ccc3c(c2)OCO3)=C(Br)C1=O`, for which the growth is 95.2%.

On to `COC(=O)c1ccc(NC2=C(Cl)C(=O)C(C)=C(C)C2=O)cc1`, for which the growth is 58.6%.

As for `CCCc1cc2cc(-n3nc(CC)c4c3CC(C)(C)CC4=O)cc(NC3CCC(O)CC3)c2c(=O)[nH]1` (stereo not given), the growth was 37%.

`CN1CCN(Cc2ccc(NC(=O)c3cncc(C#Cc4cnc5ccc(OCC6COC6)nn45)c3)cc2C(F)(F)F)CC1`: the growth is -93.7% (active).

On to `O=C(Nc1ccc(Cl)c(C(F)(F)F)c1)Nc1ccc2c(ccn2C(=O)c2cccc(F)c2)c1`, for which the growth was 70.3%.

Turning to `CC(C)C(/C=C/c1[nH]ncc1-c1cc(Cl)ccc1O)N1CCOCC1` (stereo not given), the growth was 81.7%.

With `COc1ccc(/C(=N\N=C(N)N)c2ccc(Cl)cc2)cc1OC`, the growth is 76.5%.

In the case of `CCC(=C(c1ccc(OCCN(C)C)cc1)c1ccc(OCCN(C)C)cc1)c1ccc(Cl)cc1`, the growth is -23.3% (active).

As to `CC1=C(SCC(=O)OCCCCCC(C)C)C(=O)c2ccccc2C1=O`, the growth is 107%.

Turning to `CCOC(=O)c1cccc(NC2=C(Cl)C(=O)c3nc(C)ccc3C2=O)c1`, the growth was 88.8%.

As for `C#Cc1cc(C(=O)Nc2ccc(CNCCN3CCOCC3)c(C(F)(F)F)c2)ccc1C`, the growth is 90.4%.

For the compound `O=C(Nc1ccc(Cl)c(C(F)(F)F)c1)Nc1ccc2oc(=O)ccc2c1`, the growth was 33%.

Take `CCOC(=O)c1c(NC(=O)c2ccc(C(F)(F)F)cc2)sc2c(CN3CCN(C)CC3)c(O)ccc12`: the growth is -6.72% (active).

Take `C#C[C@]1(O)CC[C@H]2[C@@H]3CC=C4c5sc(Nc6cccc(F)c6)nc5CC[C@]4(C)[C@H]3CC[C@@]21C`: the growth was 31.7%.

Turning to `CN1c2ccccc2Sc2cc(/C=N/Nc3ccnc4cc(Cl)ccc34)ccc21`, the growth is 131%.

On to `CCOC(=O)c1cccc(NC2=C(Cl)C(=O)C(C)=C(C)C2=O)c1`, for which the growth was 89.1%.

Turning to `COc1ccc(C(=NNS(=O)(=O)c2ccc(C)cc2)c2ccccc2)cc1OC`, the growth was 98.3%.

With `C=C(C)[C@@H]1CC[C@]2(COCCCNCCCN)CC[C@]3(C)[C@H](CC[C@@H]4[C@@]5(C)CC[C@H](O)C(C)(C)[C@@H]5CC[C@]43C)[C@@H]12`, the growth is -16.1% (active).

`COC(=O)c1cccc(NC2=C(Cl)C(=O)C(C)=C(C)C2=O)c1`: the growth is 87.7%.

For `CN1CCN(Cc2ccc(NC(=O)c3cncc(C#Cc4cnc5ccc(OC6CCOCC6)nn45)c3)cc2C(F)(F)F)CC1`, the growth was -92.5% (active).

As for `COc1ccc(/C(=N\NC(N)=S)c2ccc(Cl)cc2)cc1OC`, the growth is -4.86% (active).

With `COc1ccc2c(c1)c(/C=N/Nc1ccnc3cc(Cl)ccc13)cn2C`, the growth is -90% (active).
